In general, AC50 refers to the concentration at which the activity in the assay is half-maximal.

Values joined by “and” are separate entries in the source; they are usually repeats but may differ in a detail not shown here. Identical values can stand only once. Active and inactive are the calls of the source. Rule for the calls: active = hit-call score of the fitted dose curve at least 0.9, where 1 is the maximum; inactive = score below 0.9.

Sequence of Peroxisome proliferator-activated receptor gamma (Homo sapiens) (P37231 whole entry, looked up): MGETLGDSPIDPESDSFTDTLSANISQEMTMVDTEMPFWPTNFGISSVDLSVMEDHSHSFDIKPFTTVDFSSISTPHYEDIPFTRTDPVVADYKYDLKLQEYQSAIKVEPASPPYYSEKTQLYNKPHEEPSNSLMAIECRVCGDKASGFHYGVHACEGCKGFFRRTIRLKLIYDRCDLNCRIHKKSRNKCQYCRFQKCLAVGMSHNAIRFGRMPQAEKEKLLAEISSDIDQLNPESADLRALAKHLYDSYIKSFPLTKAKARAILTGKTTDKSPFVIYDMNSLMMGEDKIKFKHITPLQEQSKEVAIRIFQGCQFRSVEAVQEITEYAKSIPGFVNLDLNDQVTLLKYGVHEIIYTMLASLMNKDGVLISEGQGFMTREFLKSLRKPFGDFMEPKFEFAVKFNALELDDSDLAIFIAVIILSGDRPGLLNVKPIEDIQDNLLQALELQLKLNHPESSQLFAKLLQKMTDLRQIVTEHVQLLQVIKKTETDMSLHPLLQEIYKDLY

This assay addresses Peroxisome proliferator-activated receptor gamma (Homo sapiens) (UniProt P37231). In words: ERF_TW_NR_COA_hPPARG: Eurofins (ERF) Nuclear Receptor (NR) Functional Coactivator Assay for human Peroxisome Proliferator-activated Receptor gamma (PPARg) Agonism, conducted at Taiwan lab site. The protocol:
ERF_TW_NR_COA_hPPARG is a biochemical, single-readout assay that uses extracted gene-proteins in a cell-free assay. Measurements were taken 16 hours after chemical dosing in a 96-well plate. See PPARgamma Human NHR Functional Agonist Coactivator Assay, Panlabs.ERF_TW_NR_COA_hPPARG is an assay component calculated from the ERF_TW_NR_COA_hPPARG assay. It is designed to measure FRET using a type of binding reporter as detected by fluorescence intensity of rosiglitazone with fluorimetry technology.Data from the assay component ERF_TW_NR_COA_hPPARG was analyzed at the assay endpoint, ERF_TW_NR_COA_hPPARG, in the positive analysis fitting direction relative to DMSO as the negative control and baseline of activity. Using a type of binding reporter, gain-of-signal activity can be used to understand changes in binding as they relate to gene PPARG. To generalize the intended target to other relatable targets, this assay endpoint is annotated to the nuclear receptor intended target family, where the subfamily is non-steroidal.
Human recombinant PPARgamma receptors expressed in insect cells are used. Test compound and/or vehicle is incubated with the 2 nM receptors and coactivator peptide for 180 minutes at room temperature. Determination of the amount of complex formed is read spectrofluorimetrically (excitation: 337 nm, emission: 520/490 nm). Test compound-induced increase fluorescence by 50 percent or more (>/=50%) relative to 1 uM GW1929 response indicates possible PPARgamma receptor agonist activity. Test compound-induced inhibition of 5 nM GW1929-induced fluorescence response by 50 percent or more (>/=50%) indicates receptor antagonist activity.
In the case of `O=C(O)CCC(F)(F)C(F)(F)C(F)(F)F`, the compound was called inactive. For the compound `O=C(CC(=O)C(F)(F)C(F)(F)C(F)(F)F)c1cccs1`, the AC50 is 44.4 µM (active) and 43.2 µM (active). With `NC(=O)c1nc(-c2cccc(-c3cc(F)ccc3OCC(F)(F)C(F)(F)F)c2)n[nH]1`, the compound was called inactive.
